Source: PubChem (several laboratories)
Compounds with a hit are over-represented: about 5% of the library has one in this group of screens.
EBI2 antag: EBI2 (human) antagonism. inhibition, % at 5 µM. actives 0.81% (n = 360,000). P32249. EBI2 beta-arrestin recruitment, luminescence, 7a,25-OHC stimulated; in the data active = inhibition above about 38%;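 note: enzyme fragment complementation signal reports receptor beta-arrestin coupling in cells; 0% = agonist plus DMSO wells and 100% = wells without agonist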
SENP8 block-1: blocks the human protease SENP8. Q96LD8. actives 1.2% (n = 330,000). inhibition, % at 10 µM. AID 2540. purified SENP8, Z-RLRGG-aminoluciferin cleavage, luminescence; in the data active = inhibition above about 50%
Target sequence (Q96LD8 whole entry, looked up): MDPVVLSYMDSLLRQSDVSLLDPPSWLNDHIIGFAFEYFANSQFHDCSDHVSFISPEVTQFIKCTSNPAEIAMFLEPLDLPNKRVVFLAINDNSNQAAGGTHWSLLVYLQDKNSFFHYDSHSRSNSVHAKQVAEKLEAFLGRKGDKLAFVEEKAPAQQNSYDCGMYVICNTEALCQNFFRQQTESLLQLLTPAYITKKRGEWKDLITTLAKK
SENP6 block: blocks the human protease SENP6; Q9GZR1; AID 2599; Recombinant SENP6 catalytic domain, aminoluciferin luminescence; actives 1.8% (n = 330,000); inhibition, % at 10 µM;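 active = inhibition above about 50% at the single tested dose, limit read from the data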;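 note: plate controls were DMSO wells with enzyme for no effect and DMSO wells lacking enzyme for full effect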
AHR act: activators of human aryl hydrocarbon receptor; P35869; actives 2.5% (n = 320,000); AHR-responsive luciferase reporter cells, luminescence; activation, % at 5 µM; in the data active = activation above about 47%;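 note: 0% = vehicle wells and 100% = reference agonist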
SENP8 block-2: blocks human SENP8 cleavage of Nedd8 substrate; Q96LD8; recombinant SENP8, Nedd8 substrate fluorescence; inhibition, % at 20 µM; actives 0.64% (n = 360,000); in the data active = inhibition mostly above about 40%, no sharp cut-off; inactive = mostly below about 27%
SENP7 inh: inhibitors of human SENP7 protease; inhibition, % at 5 µM; actives 1.5% (n = 330,000); recombinant SENP7, Z-RLRGG-aminoluciferin luminescence, 40 min;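 active = inhibition above about 50% at the single test dose, limit read from the data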;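 note: plate controls were DMSO with enzyme for no effect and no enzyme buffer wells for full effect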
Target sequence (Q9BQF6 706-1050 limits assumed): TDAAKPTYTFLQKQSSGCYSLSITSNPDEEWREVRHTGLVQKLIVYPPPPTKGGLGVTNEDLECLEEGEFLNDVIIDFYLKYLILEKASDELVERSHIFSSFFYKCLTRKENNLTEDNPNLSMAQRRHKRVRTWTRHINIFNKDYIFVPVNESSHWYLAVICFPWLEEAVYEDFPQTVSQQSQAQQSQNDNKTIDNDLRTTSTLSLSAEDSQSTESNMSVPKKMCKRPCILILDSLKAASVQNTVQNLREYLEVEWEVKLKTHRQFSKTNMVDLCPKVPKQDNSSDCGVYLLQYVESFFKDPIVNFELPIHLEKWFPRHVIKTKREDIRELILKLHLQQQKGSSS
EBI2 antag conf: EBI2 (human) antagonism, single concentration confirmation; shares compounds with EBI2 antag; EBI2 beta-arrestin luminescence, 7a,25-OHC antagonism; inhibition, % at 5 µM; actives 29% (n = 2,400);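 active = inhibition of at least 50%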
EBI2 agonist: EBI2 agonism counter-screen | shares compounds with EBI2 antag | EBI2-expressing cells, agonist mode, luminescence, 60 min; 0% vehicle, 100% 7α,25-dihydroxycholesterol control | activation, % at 5 µM | 2,400 tested, under 10 active | AID 652000;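 active = activation of at least 50%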
bGal counter: counter-screen for EBI2 antagonists: E. coli beta-galactosidase inhibition | inhibition, % at 5 µM | AID 652176 | shares compounds with EBI2 antag | purified beta-galactosidase, luminescent Galacton Star, 15 min | actives 1% (n = 2,400);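 active = replicate-average signal at least 3 plate SD below neutral wells, shown as high inhibition, flagging enzyme-inhibiting false positives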;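 note: 0% = DMSO wells with enzyme and 100% = wells lacking enzyme; higher means stronger loss of beta-gal luminescence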
Active calls of the source: *; x = no result shown.

SMILES	EBI2 antag	SENP8 block-1	SENP6 block	AHR act	SENP8 block-2	SENP7 inh	EBI2 antag conf	EBI2 agonist	bGal counter
COc1cccc(OCC(O)CN2CCN(C(c3ccccc3)c3ccccc3)CC2)c1 (stereo unspecified)	37.9*	-0.7	-3.8	3.3	13.3	4.0	16.4	-0.7	-10.7
COc1cccc(C2=NN(C(=O)C3CC3)C(O)(C(F)(F)F)C2)c1 (stereo unspecified)	-2.2	x	x	x	9.3	x	x	x	x
Cc1ccnc(NC(=O)c2sc3cc(Cl)ccc3c2Cl)c1	54.7*	7.9	0.0	10.1	8.3	7.7	55.2*	-1.8	-10.6
COc1ccc2c(-c3cc4ccc(OCc5ccc(F)cc5)cc4oc3=O)cc(=O)oc2c1	5.7	x	x	-2.0	-424.5	x	x	x	x
N#C/C(=C\c1ccc(Br)s1)C(=O)N1CCN(c2ccccc2)CC1	73.2*	-4.1	8.1	-1.9	18.9	6.3	20.6	0.0	8.0
CCC(=O)Nc1ccc(C(=O)NNC(=O)c2cccs2)cc1	-13.3	3.3	-11.4	-2.9	9.8	5.9	x	x	x
Cc1ccc(-c2[nH]c3ccccc3c2SCCNC(=O)c2cc3ccccc3oc2=O)cc1	1.2	9.5	1.4	8.7	-2.4	1.0	x	x	x
CC(=O)c1c(C)nc2ccccn12	-5.6	-9.1	-21.8	0.1	9.1	-5.4	x	x	x
CCN1CCN(c2ncnc3c2cnn3-c2ccccc2)CC1	-3.0	1.3	-0.9	5.9	11.2	8.2	x	x	x
CC(C)Nc1nc(NCCOc2ccccc2Cl)c2sc(-c3ccccc3)cc2n1	51.8*	x	x	x	-286.0	x	30.1	0.1	-14.8
CCC(=O)Nc1cccc(NC(=S)NC(=O)c2ccccc2Cl)c1	-4.3	13.3	11.7	4.7	24.0	3.3	x	x	x
CC1CC(C)CN(S(=O)(=O)c2ccc(NC(=S)NC(=O)c3ccccc3)cc2)C1 (stereo unspecified)	46.8*	2.8	3.4	-0.5	7.5	9.0	21.0	1.2	4.6
Cc1ccc(S(=O)(=O)N2CCN(C(=O)CCc3c[nH]c4ccccc34)CC2)c(C)c1	47.0*	-3.6	-7.3	17.2	7.8	2.3	29.0	-1.0	-2.8
CCCC(=O)Nc1nc2c(s1)COc1ccccc1-2	-0.3	-8.5	-16.6	23.8	-4.2	-16.2	x	x	x
Cc1ccc(/C=N/n2c(-c3cccnc3)n[nH]c2=S)s1	-6.8	0.0	-0.5	3.1	20.9	3.7	x	x	x
Cc1cccc(N2CCN(C(=O)c3ccc4ccccc4c3)CC2C)c1 (stereo unspecified)	64.8*	-12.8	24.9	0.5	-2.3	-12.0	41.7	-1.1	-14.8
Cc1ccc(C)c(S(=O)(=O)N2CCN(C(=O)c3ccc4ccccc4n3)CC2)c1	49.8*	0.7	-12.5	11.4	16.5	-0.8	41.3	1.2	3.8
Cc1cc(C(=O)CSc2nc3ccccc3[nH]2)c(C)n1C	6.5	-11.1	-23.2	3.3	17.4	0.2	x	x	x
Clc1ccc2[nH]cc(-c3nnnn3-c3ccc4ccccc4c3)c2c1	45.0*	3.5	1.0	4.0	-12.0	-4.1	30.3	1.9	5.3
c1ccc(OCCN2CCN(C(c3ccccc3)c3ccccc3)CC2)cc1	45.0*	-8.8	-17.6	2.3	11.6	-14.5	5.2	-0.2	-9.8
Cc1[nH]n(-c2ccccc2)c(=O)c1C(=O)c1ccccc1	-3.4	-5.7	-3.8	2.2	14.5	4.6	x	x	x
CC(C)(C)n1nnnc1C(c1cccs1)N(Cc1ccc(Cl)cc1)CC1CCCO1 (stereo unspecified)	60.4*	5.0	-2.2	1.3	27.7	2.4	16.0	0.5	6.2
COc1ccc(CN2C(=O)CN(S(C)(=O)=O)CC2(C)C(=O)NC(C)C)cc1OC (stereo unspecified)	-4.0	x	x	x	14.8	x	x	x	x
O=C(OCc1ccc(Cl)cc1)c1cnccn1	4.9	-20.0	-11.8	1.5	13.4	-10.7	x	x	x
Cc1cc(Cl)c2ccc(Cl)cc2n1	-11.4	4.8	-23.3	0.3	1.6	0.8	x	x	x
SMILES	EBI2 antag	SENP8 block-1	SENP6 block	AHR act	SENP8 block-2	SENP7 inh	EBI2 antag conf	EBI2 agonist	bGal counter
CCCCc1ccc(-c2nn[nH]n2)nc1	-19.5	x	x	x	16.9	x	x	x	x
O=C(Nc1ccc(NC(=O)c2cccs2)cc1)c1ccccc1	-7.4	-31.8	14.6	-4.3	4.9	45.6	x	x	x
CC(=O)c1c(C)[nH]c(C(=O)NCc2ccccc2Cl)c1C	4.0	-10.5	-9.1	-4.9	-1.2	-8.8	x	x	x
Cc1ccc(C(C)C)c(OCc2ccc(C(=O)N/N=C/c3ccc(C(=O)O)cc3)cc2)c1	40.0*	4.1	7.9	-7.3	-23.5	-13.3	8.5	-0.3	7.8
O=C(CN(C(=O)c1csnn1)c1cccc(Cl)c1)NCCc1ccccc1	5.5	-8.8	-14.2	2.4	-7.6	-4.1	x	x	x
Cc1nn(-c2ccccc2)nc1C(=O)NN	-2.4	0.5	-5.5	5.8	3.6	-0.2	x	x	x
